# Several values for one entry are separate records, joined by “and”; a condition that tells them apart may be missing. Equal entries are not always repeated. About 2,000 (36%) of roughly 5,500 compounds were called active. Inconclusive results (about 18%) are left out. This is one part of the list. Unmarked numbers belong to inactive results. Rule as the data show it: active = normalized growth mostly below about 0.91 (no sharp cut-off); inconclusive = no clear call, values can overlap the other calls; inactive = mostly above about 0.92.
# Test: chemical genetic growth profiling, strain panel (AID 1159580);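 also: tested at 20 µM; growth read once vehicle control cultures reached saturation at 30 °C; 1 = growth at the plate median or of vehicle wells; lower values mean less growth of the strain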
# Details: S. cerevisiae deletion strains, growth OD
# [1] = locus YHR030C, strain SLT2, active compounds read low
# [2] = locus YHR079C, strain IRE1, active compounds read low
# [3] = locus YJL095W, strain BCK1, active compounds read low
# [4] = locus YJR066W, strain TOR1, active compounds read low
# [5] = locus YLR113W, strain HOG1, active compounds read low
# [6] = locus YNL183C, strain NPR1, active compounds read low
# [7] = locus YOR231W, strain MKK1, active compounds read low
# [8] = locus YPL256C, strain CLN2, active compounds read low
structure (smiles),measurement,setting,value
C=C(C)[C@@H]1CC[C@]2(CO)CC[C@]3(C)[C@H](CCC4[C@@]5(C)CC[C@H](O)C(C)(C)C5CC[C@]43C)C12 (some centres not stated),normalized growth,"locus YAL021C, strain ccr4, active compounds read low",1.02
same,normalized growth,"locus YAL026C, strain drs2, active compounds read low",1.01
same,normalized growth,"locus YAL030W, strain snc1, active compounds read low",1.01
same,normalized growth,"locus YBL061C, strain skt5, active compounds read low",1.02
same,normalized growth,"locus YBR009C, strain hhf1, active compounds read low",1.01
same,normalized growth,"locus YBR021W, strain FUR4, active compounds read low",0.984
same,normalized growth,"locus YBR023C, strain chs3, active compounds read low",1.01
same,normalized growth,"locus YBR171W, strain sec66, active compounds read low",1.02
same,normalized growth,"locus YBR229C, strain ROT2, active compounds read low",0.995
same,normalized growth,"locus YBR231C, strain swc5, active compounds read low",1.01
same,normalized growth,"locus YBR279W, strain paf1, active compounds read low",1.01
same,normalized growth,"locus YCL011C, strain gbp2, active compounds read low",1.01
same,normalized growth,"locus YCL016C, strain dcc1, active compounds read low",1.01
same,normalized growth,"locus YCL029C, strain bik1, active compounds read low",0.979
same,normalized growth,"locus YCL061C, strain MRC1, active compounds read low",1.01
same,normalized growth,"locus YCL069W, strain vba3, active compounds read low",1.01
same,normalized growth,"locus YCR088W, strain abp1, active compounds read low",1.01
same,normalized growth,"locus YDL005C, strain med2, active compounds read low",1
same,normalized growth,"locus YDL035C, strain GPR1, active compounds read low",1.02
same,normalized growth,"locus YDL040C, strain nat1, active compounds read low",1.01
same,normalized growth,"locus YDL074C, strain BRE1, active compounds read low",1.01
same,normalized growth,"locus YDL101C, strain DUN1, active compounds read low",0.991
same,normalized growth,"locus YDL185W, strain tfp1, active compounds read low",0.977
same,normalized growth,"locus YDL192W, strain arf1, active compounds read low",0.997
same,normalized growth,"locus YDR001C, strain nth1, active compounds read low",1
same,normalized growth,"locus YDR069C, strain doa4, active compounds read low",1
same,normalized growth,"locus YDR101C, strain arx1, active compounds read low",0.977
same,normalized growth,"locus YDR137W, strain rgp1, active compounds read low",1.01
same,normalized growth,"locus YDR159W, strain sac3, active compounds read low",1.01
same,normalized growth,"locus YDR162C, strain NBP2, active compounds read low",1.02
same,normalized growth,"locus YDR195W, strain ref2",0.972
same,normalized growth,"locus YDR297W, strain sur2, active compounds read low",1.01
same,normalized growth,"locus YDR318W, strain mcm21, active compounds read low",1.02
same,normalized growth,"locus YDR334W, strain swr1, active compounds read low",0.996
same,normalized growth,"locus YDR335W, strain msn5, active compounds read low",1
same,normalized growth,"locus YDR388W, active compounds read low",1.01
same,normalized growth,"locus YDR392W, strain spt3, active compounds read low",0.925
same,normalized growth,"locus YDR502C, strain sam2, active compounds read low",0.997
same,normalized growth,"locus YEL003W, strain gim4, active compounds read low",1
same,normalized growth,"locus YEL037C, strain rad23, active compounds read low",0.977
same,normalized growth,"locus YEL061C, strain CIN8 (second series), active compounds read low",1
same,normalized growth,"locus YEL061C, strain CIN8, active compounds read low",1.02
same,normalized growth,"locus YER015W, strain faa2, active compounds read low",0.996
same,normalized growth,"locus YER016W, strain bim1, active compounds read low",1.01
same,normalized growth,"locus YER110C, active compounds read low",0.99
same,normalized growth,"locus YER111C, strain swi4, active compounds read low",1.01
same,normalized growth,"locus YER155C, strain BEM2 (second series), active compounds read low",0.984
same,normalized growth,"locus YER155C, strain BEM2, active compounds read low",0.992
same,normalized growth,"locus YER167W, strain BCK2, active compounds read low",1
same,normalized growth,"locus YFR010W, strain ubp6, active compounds read low",0.999
same,normalized growth,"locus YGL078C, strain dbp3, active compounds read low",0.989
same,normalized growth,"locus YGL086W, strain mad1, active compounds read low",0.973
same,normalized growth,"locus YGL167C, strain pmr1, active compounds read low",1.01
same,normalized growth,"locus YGL173C, strain kem1, active compounds read low",1.01
same,normalized growth,"locus YGL227W, strain vid30, active compounds read low",1.02
same,normalized growth,"locus YGL240W, strain doc1, active compounds read low",1.01
same,normalized growth,"locus YGL248W, strain PDE1, active compounds read low",1
same,normalized growth,"locus YGL253W, strain hxk2, active compounds read low",1.04
same,normalized growth,"locus YGR135W, strain pre9, active compounds read low",1.01
same,normalized growth,"locus YGR252W, strain gcn5, active compounds read low",1.05
same,normalized growth,"locus YHR013C, strain ard1, active compounds read low",1.03
same,normalized growth,"locus YHR027C, strain rpn1, active compounds read low",1
same,normalized growth,[1],0.995 and 0.997
same,normalized growth,"locus YHR079C, strain IRE1 (second series), active compounds read low",0.992
same,normalized growth,[2],0.998
same,normalized growth,"locus YHR094C, strain hxt1, active compounds read low",1
same,normalized growth,"locus YHR129C, strain ARP1, active compounds read low",0.949
same,normalized growth,"locus YHR142W, strain chs7, active compounds read low",1.06
same,normalized growth,"locus YHR200W, strain rpn10, active compounds read low",0.998
same,normalized growth,"locus YIL066C, strain RNR3, active compounds read low",0.993
same,normalized growth,"locus YIL073C, strain SPO22, active compounds read low",1.01
same,normalized growth,"locus YIL125W, strain kgd1, active compounds read low",0.986
same,normalized growth,"locus YIR030C, strain dcg1, active compounds read low",0.989
same,normalized growth,"locus YJL092W, strain hpr5, active compounds read low",1.01
same,normalized growth,"locus YJL095W, strain BCK1 (second series), active compounds read low",1.01
same,normalized growth,[3],1.02 and 0.982
same,normalized growth,"locus YJL115W, strain asf1, active compounds read low",1.01
same,normalized growth,"locus YJL129C, strain trk1, active compounds read low",1.03
same,normalized growth,"locus YJL134W, strain LCB3, active compounds read low",0.992
same,normalized growth,"locus YJL154C, strain vps35, active compounds read low",0.998
same,normalized growth,"locus YJL164C, strain tpk1, active compounds read low",1.01
same,normalized growth,"locus YJL166W, strain qcr8, active compounds read low",1.01
same,normalized growth,"locus YJL168C, strain set2, active compounds read low",0.994
same,normalized growth,"locus YJL187C, strain SWE1 (second series), active compounds read low",0.996
same,normalized growth,"locus YJL187C, strain SWE1, active compounds read low",1.01
same,normalized growth,"locus YJR043C, strain POL32, active compounds read low",0.996
same,normalized growth,[4],0.932
same,normalized growth,"locus YJR075W, strain HOC1, active compounds read low",1.01
same,normalized growth,"locus YKL009W, strain mrt4, active compounds read low",0.963
same,normalized growth,"locus YKL068W, active compounds read low",1.09 [resistant] (active)
same,normalized growth,"locus YKL160W, strain elf1, active compounds read low",1.03
same,normalized growth,"locus YKL190W, strain CNB1, active compounds read low",1.03
same,normalized growth,"locus YKR001C, strain vps1, active compounds read low",0.976
same,normalized growth,"locus YKR026C, strain gcn3, active compounds read low",1.01
same,normalized growth,"locus YKR091W, strain srl3, active compounds read low",1
same,normalized growth,"locus YLL001W, strain dnm1, active compounds read low",1.03
same,normalized growth,"locus YLL026W, active compounds read low",1
same,normalized growth,"locus YLL041C, strain sdh2, active compounds read low",1
same,normalized growth,"locus YLR027C, strain aat2, active compounds read low",1
same,normalized growth,"locus YLR039C, strain RIC1, active compounds read low",1.02
same,normalized growth,"locus YLR058C, strain SHM2, active compounds read low",1.01
same,normalized growth,"locus YLR102C, strain apc9, active compounds read low",0.991
same,normalized growth,[5],0.999
same,normalized growth,"locus YLR221C, strain rsa3, active compounds read low",1.03
same,normalized growth,"locus YLR258W, strain gsy2, active compounds read low",0.996
same,normalized growth,"locus YLR262C, strain YPT6 (second series), active compounds read low",1
same,normalized growth,"locus YLR262C, strain YPT6, active compounds read low",1.08
same,normalized growth,"locus YLR268W, strain sec22, active compounds read low",0.964
same,normalized growth,"locus YLR320W, strain mms22, active compounds read low",1.04
same,normalized growth,"locus YLR330W, strain CHS5, active compounds read low",1
same,normalized growth,"locus YLR342W, strain FKS1 (second series), active compounds read low",0.998
same,normalized growth,"locus YLR342W, strain FKS1, active compounds read low",0.986
same,normalized growth,"locus YLR357W, strain rsc2, active compounds read low",1.01
same,normalized growth,"locus YLR370C, strain arc18, active compounds read low",1.02
same,normalized growth,"locus YLR371W, strain rom2, active compounds read low",0.985
same,normalized growth,"locus YLR384C, strain iki3, active compounds read low",1.01
same,normalized growth,"locus YLR418C, strain cdc73, active compounds read low",1.01
same,normalized growth,"locus YML016C, strain PPZ1, active compounds read low",0.985
same,normalized growth,"locus YML032C, strain rad52, active compounds read low",1.02
same,normalized growth,"locus YML120C, strain ndi1, active compounds read low",1
same,normalized growth,"locus YML124C, strain tub3, active compounds read low",0.994
same,normalized growth,"locus YMR058W, strain fet3, active compounds read low",1.02
same,normalized growth,"locus YMR078C, strain ctf18, active compounds read low",0.973
same,normalized growth,"locus YMR125W, strain sto1, active compounds read low",1.01
same,normalized growth,"locus YMR129W, active compounds read low",1
same,normalized growth,"locus YMR205C, strain PFK2, active compounds read low",1.03
same,normalized growth,"locus YMR223W, strain ubp8, active compounds read low",1
same,normalized growth,"locus YMR231W, strain pep5, active compounds read low",1.01
same,normalized growth,"locus YMR307W, strain GAS1, active compounds read low",1.09
same,normalized growth,"locus YNL067W, strain RPL9B, active compounds read low",1
same,normalized growth,"locus YNL071W, strain lat1, active compounds read low",1.01
same,normalized growth,[6],0.939
same,normalized growth,"locus YNL209W, strain ssb2, active compounds read low",1.01
same,normalized growth,"locus YNL233W, strain BNI4, active compounds read low",0.999
same,normalized growth,"locus YNL248C, strain rpa49, active compounds read low",1
same,normalized growth,"locus YNL250W, strain rad50, active compounds read low",0.978
same,normalized growth,"locus YNL271C, strain bni1, active compounds read low",0.976
same,normalized growth,"locus YNL298W, strain CLA4, active compounds read low",1.01
same,normalized growth,"locus YNL307C, strain MCK1, active compounds read low",0.988
same,normalized growth,"locus YNL322C, strain KRE1 (second series), active compounds read low",1.01
same,normalized growth,"locus YNR049C, strain mso1, active compounds read low",1.01
same,normalized growth,"locus YNR052C, strain pop2, active compounds read low",0.998
same,normalized growth,"locus YOL012C, strain htz1",0.862
same,normalized growth,"locus YOL147C, strain pex11, active compounds read low",0.992
same,normalized growth,"locus YOR001W, strain rrp6, active compounds read low",0.98
same,normalized growth,"locus YOR061W, strain CKA2, active compounds read low",0.994
same,normalized growth,"locus YOR069W, strain VPS5, active compounds read low",0.99
same,normalized growth,"locus YOR070C, strain gyp1, active compounds read low",1.01
same,normalized growth,"locus YOR080W, strain dia2, active compounds read low",1.01
same,normalized growth,"locus YOR083W, strain WHI5, active compounds read low",1.03
same,normalized growth,"locus YOR106W, strain vam3, active compounds read low",1.02
same,normalized growth,"locus YOR136W, strain idh2, active compounds read low",0.979
same,normalized growth,"locus YOR144C, strain elg1, active compounds read low",0.997
same,normalized growth,"locus YOR184W, strain ser1, active compounds read low",0.98
same,normalized growth,[7],0.995
same,normalized growth,"locus YOR265W, strain rbl2, active compounds read low",1.02
same,normalized growth,"locus YOR270C, strain vph1, active compounds read low",1.04
same,normalized growth,"locus YOR290C, strain snf2, active compounds read low",1
same,normalized growth,"locus YOR316C, strain cot1, active compounds read low",0.999
same,normalized growth,"locus YPL051W, strain arl3, active compounds read low",1.02
same,normalized growth,"locus YPL078C, strain atp4, active compounds read low",1.01
same,normalized growth,"locus YPL106C, strain sse1, active compounds read low",1
same,normalized growth,"locus YPL240C, strain hsp82, active compounds read low",1
same,normalized growth,[8],0.972
same,normalized growth,"locus YPR119W, strain clb2, active compounds read low",0.993
same,normalized growth,"locus YPR141C, strain kar3, active compounds read low",0.984
same,normalized growth,"locus YPR163C, strain tif3, active compounds read low",1
same,normalized growth,"locus YPR167C, strain met16, active compounds read low",1.01
same,normalized growth,"strain wtn01, active compounds read low",0.946
C=C(C)[C@@H]1CC[C@]2(C)CC[C@]3(C)[C@@H](CCC4[C@@]5(C)CC[C@H](O)C(C)(C)C5CC[C@]43C)C12 (some centres not stated),normalized growth,[1],1
same,normalized growth,[2],0.978
same,normalized growth,[3],0.993
same,normalized growth,[4],0.944
same,normalized growth,[5],0.992
same,normalized growth,[6],0.923
same,normalized growth,[7],0.99
same,normalized growth,[8],0.994

# Source: PubChem BioAssay AID1159580 (chemical genetic matrix, 2015)
